Assay outcomes as filed in PubChem.
Pf growth 48h = P. falciparum growth inhibition at 48 hours (one generation) | actives 5.9% (n = 310,000) | P. falciparum luciferase growth in erythrocytes, 48 h | AID 504832 | Potency, µM (doses to about 28.7 µM), for the others: at the highest dose activity change, negative = inhibition, hits mostly inhibitors; also: potency is read from the fitted curve at half-maximal effect; % is scaled to controls: 0 for no effect and ±100 for the full control effect
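Firefly luciferase activity from engineered P. falciparum reports growth; inhibitors lower the luminescent signal. Cultures contained 2% hematocrit erythrocytes at 0.1% final parasitemia.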
LmPK inh = blocks Leishmania mexicana pyruvate kinase activity. Potency, µM (series often up to 57.5 µM), inactives show at the top dose activity change, negative = inhibition, most hits filed as inhibitors. Q27686. AID 1721. actives 0.37% (n = 290,000). purified LmPK, Kinase-Glo ATP luminescence, 1 h; also: potency is read from the fitted curve at half-maximal effect; % is scaled to controls: 0 for no effect and ±100 for the full control effect
Target sequence (Q27686 whole entry, looked up): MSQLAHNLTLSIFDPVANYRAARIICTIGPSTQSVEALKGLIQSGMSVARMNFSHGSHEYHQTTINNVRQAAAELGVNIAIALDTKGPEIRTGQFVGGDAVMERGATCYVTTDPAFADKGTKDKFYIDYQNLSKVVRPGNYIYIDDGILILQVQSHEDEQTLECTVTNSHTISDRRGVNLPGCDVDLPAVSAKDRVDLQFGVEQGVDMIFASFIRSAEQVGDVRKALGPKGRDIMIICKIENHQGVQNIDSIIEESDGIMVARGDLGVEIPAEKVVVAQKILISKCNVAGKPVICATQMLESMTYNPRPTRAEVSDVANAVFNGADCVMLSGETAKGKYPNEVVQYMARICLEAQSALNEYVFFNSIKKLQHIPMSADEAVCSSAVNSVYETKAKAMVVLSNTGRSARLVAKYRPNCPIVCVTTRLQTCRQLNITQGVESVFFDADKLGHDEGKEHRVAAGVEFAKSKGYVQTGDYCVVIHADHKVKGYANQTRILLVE
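In 50 mM imidazole pH 7.2 with 7 mM MgCl2, LmPK (0.1 nM) turned over PEP (0.5 mM) and ADP (0.1 mM) for 1 h at room temperature. Luciferase read-out of ATP.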
Shiga toxin inh = blocks Shiga toxin action in Vero cells; Vero cells, Shiga toxin protein synthesis inhibition reporter; inhibition, % at 38.7 µM; actives 9.2% (n = 290,000); in the data active = inhibition mostly above about 28%, no sharp cut-off; inactive = mostly below about 43%; also: 0% is about no effect
CHX counter = counter-screen hit for Shiga toxin inhibitors, cycloheximide; cell reporter, cycloheximide protein synthesis inhibition counterscreen; AID 2314; actives 12% (n = 300,000); max response, %; in the data active = max response mostly above about 13%, no sharp cut-off; inactive = mostly below about 14%; also: read at 38.3 µM for the half of the compounds with a filed dose; 0% is about no effect
Pf growth 96h = inhibits malaria parasite growth, 96 h; actives 6.9% (n = 320,000); P. falciparum luciferase reporter growth, 96 h; AID 504834; Potency, µM (series often up to 28.7 µM), for inactives: at the top dose activity change, negative = inhibition, most hits filed as inhibitors; also: potency is read from the fitted curve at half-maximal effect; % is scaled to controls: 0 for no effect and ±100 for the full control effect
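Cell-based qHTS: luciferase-tagged P. falciparum in erythrocytes (2% hematocrit, 0.05% parasitemia final) incubated with compounds for 96 hours, 37 C, 5% CO2; luciferase detection reagent then added and luminescence measured.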
An asterisk follows results filed as active; ? = inconclusive; . = not tested or not shown; [ ] = another dose, or the depositor's remark. An excerpt weighted towards active compounds, which were near 22% of everything screened. Unless noted, calls follow the shape of the dose curve; as a rule, active = well fitted inhibition curve with a large enough effect; inconclusive = small, poorly fitted or top-dose-only effect, or another doubt; inactive = no such curve, though single readings can be large or run the other way.

SMILES | Pf growth 48h | LmPK inh | Shiga toxin inh | CHX counter | Pf growth 96h
COc1cccc(C(=O)OC(C)C(=O)NCC2CCCCC2)c1 (stereo not drawn) | -9% | . | . | . | 20%
CCc1ccc(NC(=O)c2cnc(SC)nc2C)cc1 | -6% | 4% | 42 | 29* | ?
Nc1nnc(-c2ccc(Cl)cc2Cl)s1 | 61% | -10% | 58* | 23* | -2%
O=C(c1ccco1)N1CCN(S(=O)(=O)c2ccc(Br)cc2)CC1 | -36% | -2% | -8 | -3 | 0%
Cc1nc(SCCC(=O)O)c2cc(-c3ccccc3)sc2n1 | 28% | 1% | -11 | -7 | 78%
Cc1cccc(NC(=S)NC(=O)CCc2ccccc2)c1C | . | 7% | 22 | 18* | ?
O=[N+]([O-])c1ccccc1CN1CC=C(c2ccc(F)cc2)CC1 | 9% | -2% | 23* | 17* | -26%
Cn1c(CC(=O)Nc2ccccc2)c(Sc2ccccc2)c2ccccc21 | ? | 1% | -4 | -3 | 8.3µM*
C[C@H]1Cc2c(COc3ccccc3)nc3c(c2CO1)CN(C(=O)c1cccnc1)CC3 | . | -5%[11.5 µM] | . | . | .
COc1ccccc1CNC(=O)c1n[nH]c2ccccc12 | -3% | -3% | 46* | 29* | 52%
COCCn1c(NC(=S)NC(=O)C23CC4CC(CC(C4)C2)C3)cc(=O)[nH]c1=O | ? | 2% | -6 | -3 | 15µM*
CC1=NN(c2nc(-c3ccc(C)cc3)cs2)C(=O)C1N=Nc1cccc(O)c1 (stereo not drawn) | -12% | -5% | 15 | 9 | 4%
COc1ccc(NC(=O)CSc2nnnn2C)cc1 | 14% | 0% | 19 | -2 | ?
O=C(c1cc2c(=O)n3ccccc3nc2s1)N1CCc2ccccc2C1 | 10%[5.75 µM] | 3% | 13 | 11* | ?
O=C(NC(Nc1nc2ccc([N+](=O)[O-])cc2s1)(C(F)(F)F)C(F)(F)F)c1cccnc1 | 7.4µM* | -1% | -7 | 7 | ?
CCC(=O)N1CCN=C1SCc1cccc(F)c1 | -7% | -8% | 6 | 2 | ?
CCCC1(c2ccccc2)NC(=O)N(CC(=O)c2[nH]c(C)c(C(=O)OCC)c2C)C1=O (stereo not drawn) | 4.1µM* | -1% | 62 | 10 | 8.3µM*
O=C(NCCc1cccnc1)C1CCC(=O)N(Cc2ccc(Cl)cc2)C1 (stereo not drawn) | ? | -7% | -5 | 0 | 27%
CC1(C)CC(=O)C2=C(C1)Oc1ncn(Cc3ccco3)c(=N)c1C2c1ccccc1 (stereo not drawn) | ? | 2% | -18 | -2 | 6.6µM*
O=C(OCc1cc(=O)n2c(n1)sc1ccccc12)c1ccc(O)cc1 | 74% | 3% | 27 | 36* | 100%
CN(C)C(CNc1ccc(C(F)(F)F)cc1[N+](=O)[O-])c1ccccc1 (stereo not drawn) | ? | -6% | -7 | 1 | -28%
CC(C)(C)Nc1ncnc2c1cnn2-c1ccccc1 | 62% | -4% | 96* | 57* | 159%
Cc1cc(C)c(S(=O)(=O)NCC(=O)NCc2cc(=O)n(C)c(=O)n2C)c(C)c1 | -8% | 0% | -2 | 4 | -17%
CC/C(=N/Nc1ccc(Cl)cc1)c1cnnc(SC)n1 | ? | 0% | 10 | 6 | ?
Cc1ccc2c(c1)c(Sc1ccccc1)c(CC(=O)O)n2C | 2% | -1% | 13 | -2 | 1%
SMILES | Pf growth 48h | LmPK inh | Shiga toxin inh | CHX counter | Pf growth 96h
COc1ccccc1OCC(=O)Nc1ccc(S(=O)(=O)Nc2onc(C)c2C)cc1 | 2% | -2% | 8 | -4 | 24%
COc1ccc2oc(=O)c(C(=O)N3CCN(c4ccccc4)CC3)cc2c1 | 0% | 2% | 78 | 19* | .
CCOC(=O)CCC(=O)Nc1ccc(S(=O)(=O)N2CCCCC2)cc1 | -3% | 4% | -12 | -3 | 5.2µM*
O=C(N/N=C/c1ccc(Cl)cc1)c1n[nH]c2c1CCCC2 | 101% | -2% | 83* | 41* | 57%
CCn1c(-c2csc3c2CCCC3)n[nH]c1=S | -7% | ? | -7 | 15 | -12%
CCOc1ccc(N(CC(=O)NCc2ccc(OC)cc2)S(C)(=O)=O)cc1 | 59% | -15% | 56* | 34* | 182%
CN1CCN(C(=O)COc2ccc(Oc3ccccc3)cc2)CC1 | 2% | -1% | 47 | 6 | -1%
Cc1ccc(-c2nnc(SCC(N)=O)n2C)cc1 | 19% | -9% | -24 | 3 | ?
CC(C)CN(C(=O)CSc1nn(-c2ccc(Cl)cc2)c(=S)s1)C1CCS(=O)(=O)C1 (stereo not drawn) | 8.3µM* | 0% | -13 | -4 | ?
NC(=O)c1c(/N=C/c2cccs2)sc2c1CCCC2 | 53% | 6% | 21 | 10* | 55%
O=C(COc1ccc(Cl)cc1)N(Cc1ccccc1)c1nc(-c2ccccc2)cs1 | 1.5µM* | 2% | 16 | -3 | 30%
Cc1c(C(=O)OCC(=O)NCCc2ccc(S(N)(=O)=O)cc2)oc2ccccc12 | -17% | . | . | . | ?
COc1cc2nc(=S)n3[nH]c(CCn4nc(C)cc4C)nc3c2cc1OC | 2.9µM* | ? | -3 | 9 | -10%
CCc1ccccc1NC(=O)CN(C)C(=O)CSc1nn(-c2ccc(F)cc2)c(=S)s1 | -10% | 5% | -7 | -3 | ?
Nc1nc(SCC(=O)NCCCN2CCOCC2)nc2sc3c(c12)CCC3 | -18% | -13% | -3 | -3 | 6%
O=C(Cc1nnc(NC(=O)Nc2ccccc2F)s1)NCc1ccccc1 | 17% | 4% | -15 | 5 | 37%
CC1Nc2ccccc2C(=O)N1NC(=O)c1ccc(Br)cc1 (stereo not drawn) | 29% | 7%[11.5 µM] | -4 | 5 | 8.3µM*
COc1ccc(NC(=O)CSc2ncc(-c3ccc(F)cc3)n2Cc2ccco2)cc1 | 15µM* | 1% | 11 | -3 | 12µM*
COc1ccc(CCN(C)Cc2ccc(OCc3ccccc3)c(OC)c2)cc1OC | ? | -6% | -15 | -7 | ?
Oc1ccc(Oc2ccc(Oc3ccc(O)cc3)cc2)cc1 | 21% | 3% | . | 17* | 10%
Cc1ccc(S(=O)(=O)c2nc(-c3ccccc3)oc2N2CCC(C(N)=O)CC2)cc1 | ? | 8% | 11 | -2 | 13µM*
FC(F)Oc1ccc(NC(=S)NCCc2ccccn2)cc1 | -10% | -1% | 45 | 29* | -20%
C=C(C)CN1CCN(S(=O)(=O)c2ccc(C)c(N(C)S(=O)(=O)c3ccc(C)cc3)c2C)CC1 | 10µM* | 0% | -4 | -2 | -18%
Cc1cc(C(=O)COC(=O)CNC(=O)c2ccccc2)c(C)n1CC1CCCO1 (stereo not drawn) | 330% | 0% | 134* | 26* | 243%
O=C(CCl)N(CCCNC(=O)C(F)(F)F)c1ccc([N+](=O)[O-])cc1 | 9.3µM* | -5% | 40 | 15 | ?
COc1cc(/C=C2\C(=N)N3N=C(S(C)(=O)=O)SC3=NC2=O)ccc1OCCOc1ccccc1C | 10µM* | 9% | -6 | 18 | ?
